Test results: article PMC8384837, “Expanding the binding specificity for RNA recognition by a PUF domain”

The sequences below were run against PUM1 PUF domain R5-KRS (Homo sapiens, UniProt Q14671 828-1176, C1007K;Q1011S) (assay: yeast three-hybrid, YBZ-1, SC-Leu-His + 0.5 mM 3-AT, 4 days). Conditions: tags: N-Gal4 AD-HA kept; label: inside an RPR1-promoter hybrid RNA with tandem MS2 sites; ssRNA.
Method in brief: (§1)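 The interaction score is the log change in variant frequency from input to selection. Scores were computed in log2 with a pseudocount of 1 for absent variants, using Illumina sequencing of PCR-amplified repeat regions. The input came from four days on SC-Leu and the selection from four days on SC-Leu-His + 0.5 mM 3-AT. The cells were strain YBZ-1 (LexA–MS2 coat fusion, HIS3 reporter) co-expressing Pumilio-1 PUF domain libraries and matching RNA elements from a centromeric plasmid.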

Sequence of PUM1 PUF domain R5-KRS (Q14671 828-1176 C1007K/Q1011S): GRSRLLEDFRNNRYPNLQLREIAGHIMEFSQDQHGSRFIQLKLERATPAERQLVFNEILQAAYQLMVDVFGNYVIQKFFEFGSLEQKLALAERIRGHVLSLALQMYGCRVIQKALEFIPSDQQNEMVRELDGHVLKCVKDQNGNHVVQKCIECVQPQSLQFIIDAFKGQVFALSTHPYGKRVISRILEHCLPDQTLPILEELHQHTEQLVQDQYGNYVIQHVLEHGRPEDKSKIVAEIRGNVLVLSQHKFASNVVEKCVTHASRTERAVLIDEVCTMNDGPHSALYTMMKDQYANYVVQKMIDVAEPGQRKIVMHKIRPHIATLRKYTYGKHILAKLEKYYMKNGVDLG

| Sequence | binding signal |
| --- | --- |
| GGCUAGAACUAGUGGAUCCCCCGGCGCCCGGCGGCUCGAGCCCGGGUAAGUGUAAAUAGUCUGCAUGCCGCCGGGCGCCAUGCCUGCAGGUCGACUCUAGAAAACAUG | 1.71 log2 enrichment (interaction score) |
| GGCUAGAACUAGUGGAUCCCCCGGCGCCCGGCGGCUCGAGCCCGGGUAAGUGUUAAUAGUCUGCAUGCCGCCGGGCGCCAUGCCUGCAGGUCGACUCUAGAAAACAUG | 3.41 log2 enrichment (interaction score) |
| GGCUAGAACUAGUGGAUCCCCCGGCGCCCGGCGGCUCGAGCCCGGGUAAGUGUCAAUAGUCUGCAUGCCGCCGGGCGCCAUGCCUGCAGGUCGACUCUAGAAAACAUG | 3.74 log2 enrichment (interaction score) |

These sequences were tested against PUM1 PUF domain R4-SRG (Homo sapiens, UniProt Q14671 828-1176, N971S;H972R;Q975G) in the same assay as above. Conditions: tags: N-Gal4 AD-HA kept; label: inside an RPR1-promoter hybrid RNA with tandem MS2 sites; ssRNA.
Method in brief: as §1

| Sequence | binding signal |
| --- | --- |
| GGCUAGAACUAGUGGAUCCCCCGGCGCCCGGCGGCUCGAGCCCGGGUAAGUGUAAAUAGUCUGCAUGCCGCCGGGCGCCAUGCCUGCAGGUCGACUCUAGAAAACAUG | 4.42 log2 enrichment (interaction score) |
| GGCUAGAACUAGUGGAUCCCCCGGCGCCCGGCGGCUCGAGCCCGGGUAAGUGUACAUAGUCUGCAUGCCGCCGGGCGCCAUGCCUGCAGGUCGACUCUAGAAAACAUG | 0.54 log2 enrichment (interaction score) |
| GGCUAGAACUAGUGGAUCCCCCGGCGCCCGGCGGCUCGAGCCCGGGUAAGUGUAUAUAGUCUGCAUGCCGCCGGGCGCCAUGCCUGCAGGUCGACUCUAGAAAACAUG | 1.37 log2 enrichment (interaction score) |
